# D1 antagonist = human D1 dopamine receptor antagonism. P21728. HEK293 TREx D1 cells, calcium flux, dopamine EC80; hits give low values. activity change, negative = inhibition, % at 10 µM. actives 3.2% (n = 360,000). AID 504652; in the data active = activity change below about -30%
#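 Antagonism measured as reduced calcium response to an EC80 dopamine addition following 180 s compound pre-read; cells were inducible HEK293 Trex D1 plated overnight at 30 C, read kinetically at 1 cycle/sec.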
# DRD3 antagonist = antagonists of human D3 dopamine receptor | max response, negative = inhibition, % | AID 652054 | actives 2.5% (n = 360,000) | D3R cells, DiscoveRx beta-arrestin luminescence, antagonist mode; hits give low values; in the data active = max response below about -50%; inconclusive = no clear call, values can overlap the other calls
# Target sequence (P35462 whole entry, looked up): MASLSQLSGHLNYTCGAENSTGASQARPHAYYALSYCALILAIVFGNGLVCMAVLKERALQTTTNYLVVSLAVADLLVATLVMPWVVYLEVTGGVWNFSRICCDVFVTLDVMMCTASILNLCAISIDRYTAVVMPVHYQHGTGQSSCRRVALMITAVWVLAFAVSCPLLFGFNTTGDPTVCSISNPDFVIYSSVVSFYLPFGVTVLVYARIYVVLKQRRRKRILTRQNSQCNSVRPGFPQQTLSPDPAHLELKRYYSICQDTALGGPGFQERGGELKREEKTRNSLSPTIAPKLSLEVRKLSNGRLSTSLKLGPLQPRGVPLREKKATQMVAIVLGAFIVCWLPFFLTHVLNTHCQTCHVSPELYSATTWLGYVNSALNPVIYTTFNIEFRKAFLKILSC
#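 Cells plated overnight at 1500 cells/well, then exposed to library compounds with dopamine controls for 90 minutes at 37 degrees C. DiscoveRx reagent added for 30–60 minutes at room temperature; luminescence read, quantitative HTS format.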
# D1 agonist = activates the human D1 dopamine receptor; P21728; HEK293 T-REx D1 cells, calcium flux, agonist mode; activation, % at 2 µM; actives 1% (n = 360,000); AID 504660; in the data active = activation above about 30%
#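 Tetracycline-induced HEK293 TREx D1 cells, force-coupled to calcium signalling, were dye-loaded with a no-wash calcium kit. Compound was pin-added after a 10 s baseline. Fluorescence was read kinetically at 1 cycle/s for 180 s, with calcium rises flagged as agonism.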
# D1 potentiator = enhances dopamine response at the human D1 receptor. HEK293 TREx D1 cells, calcium flux, dopamine EC20 potentiation. potentiation, % at 10 µM. AID 504651. actives 0.036% (n = 360,000). P21728; in the data active = potentiation above about 30%
# DRD3 agonist = activates the human D3 dopamine receptor; P35462; D3R DiscoveRx beta-arrestin cells, luminescence, 90 min; max activation, %; actives 0.58% (n = 410,000); AID 652048; in the data active = max activation above about 30%
#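 Cells at 1500/well, incubated overnight, then treated with pinned compounds (dopamine as control) for 90 min at 37 degrees C. DiscoveRx reagent added for 30 - 60 minutes at room temperature; luminescence read.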
# Hits are given with their value; . = inactive; ? = inconclusive; / = no result given. Sampled rows, rich in hits. Any-hit rate of the full collection: about 6%.
SMILES,D1 antagonist,DRD3 antagonist,D1 agonist,D1 potentiator,DRD3 agonist
O=C(NCCCN1CCCC1=O)c1cccc(N2CCCC2=O)c1,.,.,.,.,.
O=C(NCCN1CCC(n2c(=O)[nH]c3ccccc32)CC1)c1cccc2c1-c1ccccc1C2=O,/,.,/,/,.
O=C(N/N=C(\c1ccccc1)c1cccnc1)c1cc(O)ccc1O,.,/,.,.,/
Cc1ccc(-c2c(C#N)c(N)n3c(nc4ccccc43)c2C#N)cc1,-39.4,.,.,.,.
CCCNC(=S)N1CCN(C(c2ccccc2)c2ccccc2)CC1,-33,.,.,.,.
C=C(C)CN1CCN(c2c(CCC#N)c(C)c(C#N)c3nc4ccccc4n23)CC1,-38.5,.,.,.,.
O=C1NC[C@@H](CCCCN2C[C@H](Cc3ccc(O)cc3)N(Cc3ccccc3)C(=O)C2=O)N(CC2CCCCC2)C1=O,/,?,/,/,.
Cn1c(Cc2ccccc2)nnc1SCC(=O)NC1CCCCC1,.,.,.,.,.
Cc1cccc(OCCCn2c(CCNC(=O)C3CCCCC3)nc3ccccc32)c1,.,/,.,.,.
COc1ccc(NC(=O)C(CC(=O)O)Cc2ccccc2)cc1 (stereo unspecified),.,.,.,.,.
CN(Cc1nccs1)C(=O)c1ccc(OC2CCN(CCc3ccccc3)CC2)cc1,-53.6,?,.,.,.
Cc1ccc(C(=O)NCC(=O)OCC(=O)NC(C)C2CC3CCC2C3)cc1 (stereo unspecified),.,.,.,.,.
CCCN1C2CCCC1CC(NC(=O)c1cc(OC)cc(OC)c1)C2 (stereo unspecified),-34.2,.,.,.,.
CN(Cc1ccccc1)Cc1ccccc1,/,/,/,/,.
COc1cccc(NC(=O)COC(=O)c2c3c(nc4ccccc24)CCC(C)C3)c1 (stereo unspecified),.,.,.,.,52.8
CC(NC(=O)Cn1cc(Br)c([N+](=O)[O-])n1)c1ccccc1 (stereo unspecified),.,.,.,.,.
CCOC(=O)c1c(C)n(C)c2ccc(OCC(O)CN3CCC(C)CC3)cc12 (stereo unspecified),.,-102,.,/,.
Cc1cccc(C)c1-n1nnnc1C(c1ccnc2ccccc12)N1CCOCC1 (stereo unspecified),/,.,/,/,.
CC(=O)c1ccc(S(=O)(=O)Nc2cccc(-c3ccc4nncn4n3)c2)cc1,-36.5,.,.,.,.
CC(C)Sc1nc(N)c2c3c(sc2n1)CN(C)CC3,.,-57.8,.,.,.
O=C(NCCN1CCC(n2c(=O)[nH]c3ccccc32)CC1)c1cccs1,/,-103,/,/,.
O=C(CSc1nnc(COc2ccccc2)o1)Nc1cc(C(F)(F)F)ccc1Cl,.,/,.,.,.
CCOC(=O)/C=C1\NC(C)(C)Cc2cc(OC)c(O)cc21,.,.,.,.,.
COc1ccc(NC(=O)C(=O)NNC(=O)c2cccs2)c(OC)c1,.,-73,.,.,.
CC(C)N1CC(=O)N2CSCC2C1=O (stereo unspecified),/,.,/,/,.
SMILES,D1 antagonist,DRD3 antagonist,D1 agonist,D1 potentiator,DRD3 agonist
Cc1ccc(CCNS(=O)(=O)c2c(C)nc3sc(C)c(C)n3c2=O)cc1,.,/,.,.,.
CCCCC1CCC(C(=O)NCC(c2ccco2)N2CCOCC2)CC1 (stereo unspecified),.,/,.,.,/
O=C(COC(=O)c1ccc(O)cc1)NC1CCCCCC1,.,.,.,.,.
COCCNCCCOc1ccc(Br)cc1Cl,.,-78,.,.,.
Cc1ccc(S(=O)(=O)CCC(=O)OCC(=O)c2c[nH]c3ccccc23)cc1,.,.,.,.,33
COc1cccc(NC(=O)Nc2cc(C)ccc2OC)c1,.,.,.,.,.

# From PubChem
